# Calls of active or inactive are those of the source.
# Key:
# [1] = test system: Human papillomavirus type 1a protein E7 (residues 44-93); experiment: small molecules binding HPV E7 44-93 – biochemical, small-molecule microarray, residues 44-93, 635 nm fluorescence, primary screen (AID 1108); settings: fluorescence 635 nm, higher = more signal;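 further: E7 fragment applied at 1 µg/mL in TBST for 1 h at 4 C; score combines spot fluorescence with its signal to noise ratio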
# [2] = hepatitis C replication reporter changes, two-sided – Huh7 cells, luciferase reporter, HCV replication inhibitor project, primary screen (AID 1109); settings: Huh7 HCV replicon luciferase reporter, 48 h; higher = more signal;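 further: huh7 hepatoma cells harbouring a luciferase neomycin HCV replicon reporter; luciferase luminescence as measure of HCV replicon replication; test concentration not given here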
# [3] = molecular target: Left-right determination factor 2 (Homo sapiens) (UniProt O00292); experiment: small molecules binding LEFTY2 protein – biochemical, small-molecule microarray, 635 nm fluorescence scan, primary screen (AID 1110); settings: higher = more signal
# Chain of Left-right determination factor 2 (Homo sapiens) (O00292 whole entry, looked up): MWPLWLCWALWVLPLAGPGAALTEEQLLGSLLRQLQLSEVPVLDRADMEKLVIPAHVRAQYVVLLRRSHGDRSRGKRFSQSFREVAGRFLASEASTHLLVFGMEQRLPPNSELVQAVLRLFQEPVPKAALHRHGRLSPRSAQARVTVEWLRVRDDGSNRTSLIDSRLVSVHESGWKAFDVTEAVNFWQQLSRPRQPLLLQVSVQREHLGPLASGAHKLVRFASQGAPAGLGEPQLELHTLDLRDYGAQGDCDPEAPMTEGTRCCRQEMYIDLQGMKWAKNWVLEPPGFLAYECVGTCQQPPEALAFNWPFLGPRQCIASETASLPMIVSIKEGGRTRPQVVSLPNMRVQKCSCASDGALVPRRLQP
# [4] = molecular target: Calmodulin-1 (Homo sapiens) (UniProt P0DP23); experiment: small molecules binding calmodulin-1 with EGTA – biochemical, small-molecule microarray, Cy5-labelled CALM1, profiling panel (AID 1111); settings: Cy5-CALM1 binding fluorescence, higher = more signal;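 further: labelled calmodulin applied in Tris saline Tween buffer holding calcium plus EGTA and DTT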
# [5] = molecular target: Calmodulin-1 (Homo sapiens) (UniProt P0DP23); experiment: small molecules binding Ca-loaded calmodulin-1 – biochemical, small-molecule microarray, Cy5-labelled CALM1, plus calcium, artefact control for SMM control-protein annotation, profiling panel (AID 1112); settings: Cy5-CALM1 binding fluorescence, higher = more signal;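 further: score merges spot fluorescence with signal to noise from triplicate slides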
# [6] = probe aWnt5a binding to arrayed compounds – biochemical, biotinylated probe, 635/667 nm fluorescence, primary screen (AID 1113); settings: small-molecule microarray, higher = more signal;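 further: score merges 667 nm fluorescence intensity with signal-to-noise per printed feature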
# [7] = probe aShh binding to arrayed compounds – biochemical, biotinylated probe, 635/667 nm fluorescence, primary screen (AID 1114); settings: small-molecule microarray, higher = more signal;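 further: probe is biotin-labelled aShh protein from a stem cell growth factor screen; measures binding of labelled protein to compounds printed on the slide; score merges feature fluorescence at 667 nm with signal-to-noise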
# [8] = probe aNog binding to arrayed compounds – biochemical, biotinylated probe, 635/667 nm fluorescence, primary screen (AID 1115); settings: small-molecule microarray, higher = more signal;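 further: probe is biotinylated aNog protein used at 0.15 µg/mL for 1 h at 4 C; z-score combines 667 nm fluorescence of each spot with its signal to noise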
# [9] = molecular target: Torsin-1A-interacting protein 1 (Homo sapiens) (UniProt Q5JTV8); experiment: compound microarray binding of lysate hLAP1 – cell lysate, small-molecule microarray, COS7 lysate, 635/667 nm fluorescence, primary screen (AID 1116); settings: 635 nm fluorescence, higher = more signal
# Chain of Torsin-1A-interacting protein 1 (Homo sapiens) (Q5JTV8 whole entry, looked up): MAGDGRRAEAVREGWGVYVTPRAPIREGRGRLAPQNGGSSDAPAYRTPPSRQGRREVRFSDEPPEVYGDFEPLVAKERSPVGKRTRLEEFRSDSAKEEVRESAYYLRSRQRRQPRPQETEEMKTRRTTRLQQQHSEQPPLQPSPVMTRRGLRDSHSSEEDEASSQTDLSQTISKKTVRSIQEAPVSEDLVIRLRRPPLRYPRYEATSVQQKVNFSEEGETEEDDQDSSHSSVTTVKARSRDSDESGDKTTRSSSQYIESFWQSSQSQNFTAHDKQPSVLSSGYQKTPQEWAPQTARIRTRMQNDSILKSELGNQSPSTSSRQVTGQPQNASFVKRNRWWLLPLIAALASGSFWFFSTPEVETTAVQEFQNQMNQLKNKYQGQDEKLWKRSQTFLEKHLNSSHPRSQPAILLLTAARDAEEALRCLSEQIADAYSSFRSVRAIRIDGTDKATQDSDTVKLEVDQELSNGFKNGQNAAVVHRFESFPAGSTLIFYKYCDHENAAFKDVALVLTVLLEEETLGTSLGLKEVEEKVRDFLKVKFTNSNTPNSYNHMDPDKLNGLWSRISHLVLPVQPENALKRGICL
# [10] = molecular target: Alpha-bungarotoxin (Bungarus multicinctus) (UniProt P60615); experiment: compounds binding labelled alpha-BTX control protein – biochemical, small-molecule microarray, Alexa647 label, 635/667 nm fluorescence, artefact control for SMM control protein annotation, profiling panel (AID 1117); settings: alpha-BTX-A647 binding fluorescence, higher = more signal
# Chain of Alpha-bungarotoxin (Bungarus multicinctus) (P60615 whole entry, looked up): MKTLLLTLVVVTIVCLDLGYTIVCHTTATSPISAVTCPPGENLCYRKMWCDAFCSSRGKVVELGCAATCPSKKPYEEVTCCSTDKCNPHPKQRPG
# [11] = molecular target: Albumin (Bos taurus) (UniProt P02769); experiment: compounds binding labelled BSA control protein – biochemical, small-molecule microarray, Alexa647 label, 635/667 nm fluorescence, artefact control for SMM control protein annotation, profiling panel (AID 1118); settings: BSA-A647 binding, fluorescence 635 nm, higher = more signal;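 further: score merges 667 nm emission intensity and signal-to-noise per printed compound spot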
# Chain of Albumin (Bos taurus) (P02769 whole entry, looked up): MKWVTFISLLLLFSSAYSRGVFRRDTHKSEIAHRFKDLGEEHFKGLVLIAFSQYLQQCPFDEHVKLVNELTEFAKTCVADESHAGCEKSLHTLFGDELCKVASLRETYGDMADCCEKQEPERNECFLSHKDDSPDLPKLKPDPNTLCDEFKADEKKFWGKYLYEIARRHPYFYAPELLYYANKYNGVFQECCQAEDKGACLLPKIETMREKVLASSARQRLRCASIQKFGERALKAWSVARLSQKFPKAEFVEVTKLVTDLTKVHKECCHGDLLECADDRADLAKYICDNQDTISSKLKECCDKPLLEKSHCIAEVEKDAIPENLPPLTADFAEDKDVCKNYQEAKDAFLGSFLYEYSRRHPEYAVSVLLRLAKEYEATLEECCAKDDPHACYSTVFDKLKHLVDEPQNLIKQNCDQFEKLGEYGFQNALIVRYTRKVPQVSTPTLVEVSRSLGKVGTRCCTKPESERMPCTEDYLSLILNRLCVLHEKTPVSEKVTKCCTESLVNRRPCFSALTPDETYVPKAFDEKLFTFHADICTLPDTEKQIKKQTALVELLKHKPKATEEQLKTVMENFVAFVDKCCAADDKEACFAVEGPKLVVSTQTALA
# [12] = probe aXIP binding to arrayed compounds – biochemical, NeuroSMM set, 635/667 nm fluorescence, primary screen (AID 1119); settings: small-molecule microarray, higher = more signal, called active from +8 up or from −8 down;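 further: probe is the protein aXip251-270 applied at 1 µg/mL to compound-printed slides; binding of probe to printed compounds measured as 667 nm fluorescence plus signal to noise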
# [13] = probe aNOTCH3 binding on compound microarray – biochemical, small-molecule microarray, 635/667 nm fluorescence, primary screen (AID 1120); settings: higher = more signal;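 further: probe is a biotin-tagged antibody raised against NOTCH3 rather than NOTCH3 protein; score merges spot fluorescence near 667 nm with spot signal to noise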
# [14] = probe aNOTCH2 binding on compound microarray – biochemical, small-molecule microarray, 635/667 nm fluorescence, primary screen (AID 1121); settings: higher = more signal;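 further: score merges feature fluorescence read at 667 nm with its signal to noise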
# [15] = molecular target: Carbonic anhydrase 2 (Homo sapiens) (UniProt P00918); experiment: compounds binding carbonic anhydrase 2 – biochemical, small-molecule microarray, Alexa647-labelled CAII, profiling panel (AID 1122); settings: CAII-A647 binding fluorescence, higher = more signal
# [16] = COS7 lysate on small-molecule microarray, probe aHis, 635 nm (AID 1123); settings: COS7 cell lysate, fluorescence, higher = more signal;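 further: z-score combines 667nm fluorescence intensity with signal-to-noise per printed compound spot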
# [17] = probe aLAP1 signal on lysate-treated microarray – cell lysate, small-molecule microarray, COS7 lysate, primary screen (AID 1124); settings: probe aLAP1, fluorescence, higher = more signal;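 further: lysate comes from COS7 cells expressing LAP1 and is applied at 0.3 µg/mL; score merges spot fluorescence near 667 nm with signal-to-noise over triplicate slides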
# [18] = test system: Sam68 (KHDRBS1); experiment: compounds binding KHDRBS1 protein – biochemical, small-molecule microarray, 635 nm fluorescence, primary screen (AID 1125); settings: higher = more signal;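 further: score merges 667 nm channel intensity with signal to noise over triplicate slides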
# [19] = test system: Chordin-like protein 2 (CHRDL2); experiment: compounds binding chordin-like 2 – biochemical, small-molecule microarray, 635 nm fluorescence, primary screen (AID 1126); settings: fluorescence 635 nm, higher = more signal;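 further: printed compound slides probed with Chrdl2 protein at 4 µg/mL for 1 h at 4 C; score merges 667 nm emission intensity with signal to noise over three replicate slides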
# [20] = molecular target: Concanavalin-A (Canavalia ensiformis) (UniProt P02866); experiment: compounds binding concanavalin A lectin – biochemical, small-molecule microarray, Alexa647 label, 635 nm, artefact control for SMM control protein annotation, primary screen (AID 1127); settings: ConA-A647 binding fluorescence, higher = more signal;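 further: z combines 667 nm emission intensity with signal-to-noise across three replicate slides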
# Chain of Concanavalin-A (Canavalia ensiformis) (P02866 whole entry, looked up): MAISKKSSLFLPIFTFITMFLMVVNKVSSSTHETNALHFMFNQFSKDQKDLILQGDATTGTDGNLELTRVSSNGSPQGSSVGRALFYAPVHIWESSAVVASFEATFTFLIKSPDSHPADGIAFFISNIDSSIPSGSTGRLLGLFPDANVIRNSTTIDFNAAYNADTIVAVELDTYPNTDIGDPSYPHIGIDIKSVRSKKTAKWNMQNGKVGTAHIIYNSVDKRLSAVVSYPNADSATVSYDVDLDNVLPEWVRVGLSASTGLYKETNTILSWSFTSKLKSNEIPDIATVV
Structure (SMILES),composite z-score [1],z-score [2],composite z-score [3],composite z-score [4],composite z-score [5],composite z-score [6],composite z-score [7],composite z-score [8],composite z-score [9],composite z-score [10],composite z-score [11],composite Z-score [12],composite z-score [13],composite z-score [14],composite z-score [15],composite z-score [16],composite z-score [17],composite z-score [18],composite z-score [19],composite z-score [20]
CCC=CCCC(OC(=O)c1ccc(Br)cc1)C1=CCCCC1=O (stereo not given),1.17,-2.38,0.664,-1.06,-1.54,-0.0512,-0.124,-0.198,0.221,0.654,0.231,-0.0549 (inactive),0.0836,-0.102,0.696,0.678,0.0079,0.776,1.02,-0.297
COC(=O)CC=C[C@@H](C)[C@@H](C=NO[C@@H](C)c1cn([C@H](CO)Cc2ccccc2)nn1)NS(=O)(=O)c1ccc(C)cc1,-0.0476,-0.858,0.739,-0.598,-0.531,0.0077,-0.0977,0.143,0.258,-0.331,-0.193,-0.0278 (inactive),0.107,-0.103,-0.146,-0.306,0.232,0.43,0.784,-0.419
COc1cc(O)c(C(=O)C=Cc2ccc3c(c2)OCO3)c(OC)c1,-2.33,-1.53,-0.143,0.283,-0.582,0.0438,-0.332,-0.219,-0.289,0.825,0.0618,-0.024 (inactive),-0.0647,-0.134,-0.337,-0.932,-0.185,-1.93,0.102,1
CCOC(=O)[C@H](CC(C)C)NC(=O)CCC1CC(OC(=O)NCCc2ccc(F)cc2)CC2(CCCC(COC(=O)NCCC(C)C)O2)O1 (stereo not given in full),0.48,0.314,0.344,0.586,-0.216,-0.0383,-0.0733,-0.108,-0.0671,1.21,0.281,-0.375 (inactive),0.128,-0.177,0.269,0.596,-0.14,-0.163,0.301,0.816
COC(=O)CC=C[C@@H](C)[C@@H](C=NOCC[C@@H]1C=C[C@H](OC(C)=O)[C@@H](COC(C)=O)O1)NS(=O)(=O)c1ccc(C)cc1,-0.0642,-1.45,0.851,-0.879,-1.47,-0.0519,0.0141,-0.429,0.164,-0.0729,-0.361,0.366 (inactive),0.132,-0.0938,-0.297,-0.309,0.195,0.854,0.687,-2.79
Cc1ccc(S(=O)(=O)N[C@H]2COC(=O)CC=C[C@@H](C)COC(=O)CC=C[C@@H]2C)cc1,-0.572,0.391,0.449,-0.606,-1.24,-0.12,-0.153,-0.222,0.163,-0.361,-1.17,-0.821 (inactive),-0.163,-0.186,-0.41,-0.688,-0.209,0.393,1.23,-0.351
CCCCC#C[C@@H]1C=C[C@H](Oc2ccc(C(=O)OC)cc2)[C@@H](COC(=O)OCC)O1,0.42,-3.22,0.494,-0.184,-0.581,-0.0735,-0.2,0.129,1.19,0.807,0.109,-0.0877 (inactive),-0.106,-0.0578,0.39,0.205,0.0053,0.769,0.978,0.64
C#CCCCON=C1C[C@@H](O)[C@@H](O)[C@@H]2[C@@H]3C(=O)N(CC)C(=O)[C@@H]3CC[C@@H]12,0.431,-0.113,0.507,-0.4,-0.749,-0.164,-0.197,-0.133,0.586,1.27,-0.171,-0.0844 (inactive),0.0779,-0.108,0.231,0.248,-0.0523,0.771,0.687,0.433
O=C1[C@H]2[C@H]3[C@H](O)[C@H](O)CC(=NOC[C@@H](O)COCc4ccco4)[C@H]3CC[C@H]2C(=O)N1Cc1ccccc1,-1.01,-0.523,0.665,-0.684,-1.22,-0.18,-0.27,0.0444,-0.193,-0.309,-0.13,0.48 (inactive),-0.119,-0.192,-0.154,-0.867,-0.343,-0.333,0.836,-0.242
CC(C)CON=C1C[C@@H](O)[C@@H](O)[C@@H]2[C@@H]3C(=O)N(c4cccc(Oc5ccccc5)c4)C(=O)[C@@H]3CC[C@@H]12,1.35,0.251,0.374,1.05,-0.426,0.0215,-0.221,-0.158,1.06,0.538,0.621,0.0388 (inactive),-0.0377,-0.121,0.418,1.04,0.118,1.17,0.232,1.13
COC(=O)CC=C[C@@H](C)[C@@H](C=NO[C@H](C)c1cn([C@H](CO)Cc2ccccc2)nn1)NS(=O)(=O)c1ccc(C)cc1,0.37,-1.35,0.483,0.333,-0.215,-0.152,0.178,-0.0196,1.42,1.56,0.749,0.863 (inactive),0.0242,-0.118,-0.276,-0.0104,0.78,0.566,0.437,0.837
